# From PubChem BioAssay (NCATS)
# Where “and” joins values, the source holds several entries; their conditions need not be identical. Equal entries are not always repeated. Results filed as inconclusive are left out. A number with no mark means an inactive call. Calls of active or inactive are those of the source. Calls come from the whole dose curve; as a rule, active = well fitted curve in the direction sought with a large enough effect; inconclusive = small, poorly fitted or top-dose-only effect, or another doubt; inactive = no such curve, though single readings can be large; an effect the other way counts as inactive or inconclusive.
# Assay: qHTS of pediatric cancer cell lines to identify multiple opportunities for drug repurposing: Confirmatory screen for SJ-GBM2 cells (AID 1347116); note: nearly all actives have a fitted effect of over 60% in size;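 for activity change, negative = cytotoxic: plate controls were DMSO for no effect and bortezomib for full effect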
# Details: SJ-GBM2 glioblastoma cells, viability; series mostly up to 45.9 µM; activity change, negative = cytotoxic: at the top concentration
# Outline: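 Viability measured as metabolically active cells via CellTiter-Glo luminescence following 48 hours of compound exposure, 11-point dilutions in confirmatory testing. 500-1,000 cells/well plated 5 hours before dosing; controls were DMSO and 2.3 µM bortezomib.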
# Potency is the fitted concentration of half-maximal effect.
SMILES,"activity change, negative = cytotoxic",Potency
Cc1nc(Nc2ncc(C(=O)Nc3c(C)cccc3Cl)s2)cc(N2CCN(CCO)CC2)n1,16.5%,
CCOc1cc(CC(=O)N[C@@H](CC(C)C)c2ccccc2N2CCCCC2)ccc1C(=O)O,13.8%,
C[C@]12CCC(=O)C=C1CC[C@@H]1[C@H]2[C@@H](O)C[C@@]2(C)[C@H]1CC[C@]2(O)C(=O)CO,13.3%,
CCN(CC)C(=S)SSC(=S)N(CC)CC,,1.31 µM (active)
COc1cc(C(C)=O)ccc1OCCCN1CCC(c2noc3cc(F)ccc23)CC1,-13.5%,
Cc1ccc(NC(=O)c2ccc(CN3CCN(C)CC3)cc2)cc1Nc1nccc(-c2cccnc2)n1,4.51%,
CC[C@]1(O)C[C@H]2CN(CCc3c([nH]c4ccccc34)[C@@](C(=O)OC)(c3cc4c(cc3OC)N(C=O)[C@H]3[C@@](O)(C(=O)OC)[C@H](OC(C)=O)[C@]5(CC)C=CCN6CC[C@]43[C@@H]65)C2)C1,,0.185 µM (active)

# Assay: qHTS of pediatric cancer cell lines to identify multiple opportunities for drug repurposing: Confirmatory screen for BT-37 cells (AID 1347117); note: nearly all actives have a fitted effect of over 55% in size;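 for activity change, negative = cytotoxic: plate controls were DMSO for no effect and bortezomib for full effect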
# Details: BT-37 pediatric cancer cells, viability; series mostly up to 45.9 µM; activity change, negative = cytotoxic: at the top concentration
# Outline: (§1)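 Cells (500-1,000/well) in growth media were settled 5 h at 37 degrees C, then given compounds for 48 h. Viability was read as CellTiter-Glo luminescence. Primary runs used MIPE at 11 points (0.78 nM-46 µM) and NPC at 8 points (0.59 nM-46 µM); follow-ups used 11 points.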
SMILES,"activity change, negative = cytotoxic",Potency
CC1(C)C(=O)N(CCN2CCC(C(=O)c3ccc(F)cc3)CC2)c2ccccc21,-17.6%,
CCOc1cc(CC(=O)N[C@@H](CC(C)C)c2ccccc2N2CCCCC2)ccc1C(=O)O,8.42%,
O=C(CCc1ccc(O)cc1)c1c(O)cc(O)cc1O,-4%,
CCN(CC)C(=S)SSC(=S)N(CC)CC,,414 nM (active)
CC[C@]1(O)C[C@H]2CN(CCc3c([nH]c4ccccc34)[C@@](C(=O)OC)(c3cc4c(cc3OC)N(C=O)[C@H]3[C@@](O)(C(=O)OC)[C@H](OC(C)=O)[C@]5(CC)C=CCN6CC[C@]43[C@@H]65)C2)C1,,14.7 nM (active) and 131 nM (active)
Nc1nc(Cl)nc2c1ncn2[C@H]1C[C@H](O)[C@@H](CO)O1,,208 nM (active)

# Assay: qHTS of pediatric cancer cell lines to identify multiple opportunities for drug repurposing: Confirmatory screen for TC32 cells (AID 1347118);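 note: cells exposed to compound for 48 h before the read; nearly all actives have a fitted effect of over 65% in size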; for activity change, negative = cytotoxicity: % is set by controls: 0 for no effect and ±100 for the full control effect
# Details: TC32 Ewing sarcoma cells viability qHTS; series mostly up to 45.9 µM; activity change, negative = cytotoxicity: at the top concentration
# Outline: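 Luminescent ATP read-out (CellTiter-Glo) of metabolically active TC32 cells after 48 h exposure. Concentration-response curves came from 11-point (MIPE, 0.78 nM–46 µM) or 8-point (NPC, 0.59 nM–46 µM) primary titrations; follow-up used 11 points.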
SMILES,"activity change, negative = cytotoxicity",Potency
Cc1nc(Nc2ncc(C(=O)Nc3c(C)cccc3Cl)s2)cc(N2CCN(CCO)CC2)n1,-93.3%,
CC1(C)C(=O)N(CCN2CCC(C(=O)c3ccc(F)cc3)CC2)c2ccccc21,,7.37 µM (active)
CCOc1cc(CC(=O)N[C@@H](CC(C)C)c2ccccc2N2CCCCC2)ccc1C(=O)O,5.08%,
O=C(CCc1ccc(O)cc1)c1c(O)cc(O)cc1O,-11.1%,
CCN(CC)C(=S)SSC(=S)N(CC)CC,,0.293 µM (active)
COc1cc(C(C)=O)ccc1OCCCN1CCC(c2noc3cc(F)ccc23)CC1,,20.8 µM (active)
CC[C@]1(O)C[C@H]2CN(CCc3c([nH]c4ccccc34)[C@@](C(=O)OC)(c3cc4c(cc3OC)N(C=O)[C@H]3[C@@](O)(C(=O)OC)[C@H](OC(C)=O)[C@]5(CC)C=CCN6CC[C@]43[C@@H]65)C2)C1,,26.1 nM (active) and 117 nM (active)
Nc1nc(Cl)nc2c1ncn2[C@H]1C[C@H](O)[C@@H](CO)O1,,0.737 µM (active)

# Assay: qHTS of pediatric cancer cell lines to identify multiple opportunities for drug repurposing: Confirmatory screen for U-2 OS cells (AID 1347122); note: nearly all actives have a fitted effect of over 65% in size;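 for activity change, negative = cytotoxicity: plate controls were DMSO for no effect and bortezomib for full effect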
# Details: U-2 OS osteosarcoma cell viability; series mostly up to 45.9 µM; activity change, negative = cytotoxicity: at the top concentration
# Outline: as §1
SMILES,Potency,outcome,"activity change, negative = cytotoxicity"
Cc1nc(Nc2ncc(C(=O)Nc3c(C)cccc3Cl)s2)cc(N2CCN(CCO)CC2)n1,3.29 µM (active),,
CCOc1cc(CC(=O)N[C@@H](CC(C)C)c2ccccc2N2CCCCC2)ccc1C(=O)O,,inactive,
C[C@]12CCC(=O)C=C1CC[C@@H]1[C@H]2[C@@H](O)C[C@@]2(C)[C@H]1CC[C@]2(O)C(=O)CO,,,3.34%
O=C(CCc1ccc(O)cc1)c1c(O)cc(O)cc1O,,,2.26%
CCN(CC)C(=S)SSC(=S)N(CC)CC,11.7 µM (active),,
Cc1ccc(NC(=O)c2ccc(CN3CCN(C)CC3)cc2)cc1Nc1nccc(-c2cccnc2)n1,,,12%
CC[C@]1(O)C[C@H]2CN(CCc3c([nH]c4ccccc34)[C@@](C(=O)OC)(c3cc4c(cc3OC)N(C=O)[C@H]3[C@@](O)(C(=O)OC)[C@H](OC(C)=O)[C@]5(CC)C=CCN6CC[C@]43[C@@H]65)C2)C1,414 nM (active) and 585 nM (active),,
Nc1nc(Cl)nc2c1ncn2[C@H]1C[C@H](O)[C@@H](CO)O1,,,-89.5%

# Assay: qHTS of pediatric cancer cell lines to identify multiple opportunities for drug repurposing: Confirmatory screen for Rh41 cells (AID 1347123);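 note: 48 h compound exposure; nearly all actives have a fitted effect of over 60% in size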;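 for activity change, negative = cytotoxic: plate controls were DMSO for no effect and bortezomib for full effect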
# Details: Rh41 rhabdomyosarcoma cells, viability/cytotoxicity qHTS; series mostly up to 45.9 µM; activity change, negative = cytotoxic: at the top concentration
# Outline: as §1
SMILES,Potency,"activity change, negative = cytotoxic"
Cc1nc(Nc2ncc(C(=O)Nc3c(C)cccc3Cl)s2)cc(N2CCN(CCO)CC2)n1,2.61 µM (active),
CCOc1cc(CC(=O)N[C@@H](CC(C)C)c2ccccc2N2CCCCC2)ccc1C(=O)O,,9.55%
C[C@]12CCC(=O)C=C1CC[C@@H]1[C@H]2[C@@H](O)C[C@@]2(C)[C@H]1CC[C@]2(O)C(=O)CO,,-19.9%
O=C(CCc1ccc(O)cc1)c1c(O)cc(O)cc1O,,-6.94%
CCN(CC)C(=S)SSC(=S)N(CC)CC,0.261 µM (active),
COc1cc(C(C)=O)ccc1OCCCN1CCC(c2noc3cc(F)ccc23)CC1,18.5 µM (active),
Cc1ccc(NC(=O)c2ccc(CN3CCN(C)CC3)cc2)cc1Nc1nccc(-c2cccnc2)n1,,-26.1%
CC[C@]1(O)C[C@H]2CN(CCc3c([nH]c4ccccc34)[C@@](C(=O)OC)(c3cc4c(cc3OC)N(C=O)[C@H]3[C@@](O)(C(=O)OC)[C@H](OC(C)=O)[C@]5(CC)C=CCN6CC[C@]43[C@@H]65)C2)C1,23.3 nM (active) and 18.5 nM (active),
Nc1nc(Cl)nc2c1ncn2[C@H]1C[C@H](O)[C@@H](CO)O1,,-24.6%
